From PMC8384837, “Expanding the binding specificity for RNA recognition by a PUF domain”

Tests used:
Test in all cases: yeast three-hybrid, YBZ-1, SC-Leu-His + 0.5 mM 3-AT, 4 days
Conditions in all cases: tags: N-Gal4 AD-HA kept; label: inside an RPR1-promoter hybrid RNA with tandem MS2 sites; ssRNA
[1] = molecular target: PUM1 PUF domain R5-RRD (Homo sapiens, UniProt Q14671 828-1176, C1007R;Q1011D)
Outline: (§1)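 Sequencing with Illumina followed PCR amplification of the repeat regions from transformants grown four days on SC-Leu (input) or SC-Leu-His + 0.5 mM 3-AT (selection). The transformants were strain YBZ-1 with a LexA–MS2 coat fusion and a HIS3 reporter, carrying Pumilio-1 PUF domain libraries and matching RNA elements. The interaction score is the log change in variant frequency from input to selection, computed in log2 with a pseudocount of 1 for absent variants.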

[2] = molecular target: PUM1 PUF domain R7-TIV (Homo sapiens, UniProt Q14671 828-1176, S1079T;N1080I;E1083V)
Outline: as §1

[3] = molecular target: PUM1 PUF domain R4-WSG (Homo sapiens, UniProt Q14671 828-1176, N971W;H972S;Q975G)
Outline: as §1

[4] = molecular target: T1, PUM1 PUF domain R6-QRS (Homo sapiens, UniProt Q14671 828-1176, N1043Q;Y1044R;Q1047S)
T1 sequence: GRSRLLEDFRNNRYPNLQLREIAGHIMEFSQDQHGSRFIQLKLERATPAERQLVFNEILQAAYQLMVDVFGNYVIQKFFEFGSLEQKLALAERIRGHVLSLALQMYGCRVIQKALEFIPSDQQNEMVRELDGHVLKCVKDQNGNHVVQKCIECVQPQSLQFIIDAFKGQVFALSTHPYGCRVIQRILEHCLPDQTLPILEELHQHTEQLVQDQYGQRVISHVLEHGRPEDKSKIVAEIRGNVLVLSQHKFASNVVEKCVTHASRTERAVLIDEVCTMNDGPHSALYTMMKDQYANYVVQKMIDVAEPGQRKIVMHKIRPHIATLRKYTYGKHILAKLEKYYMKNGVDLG
Outline: as §1

[5] = molecular target: PUM1 PUF domain R3-IFT (Homo sapiens, UniProt Q14671 828-1176, C935I;R936F;Q939T)
Outline: as §1

[6] = molecular target: PUM1 PUF domain R5-KYS (Homo sapiens, UniProt Q14671 828-1176, C1007K;R1008Y;Q1011S)
Outline: as §1

[7] = molecular target: PUM1 PUF domain R8-EWK (Homo sapiens, UniProt Q14671 828-1176, N1122E;Y1123W;Q1126K)
Outline: as §1

[8] = molecular target: PUM1 PUF domain R5-RHN (Homo sapiens, UniProt Q14671 828-1176, C1007R;R1008H;Q1011N)
Outline: as §1

[9] = molecular target: PUM1 PUF domain R3-RCS (Homo sapiens, UniProt Q14671 828-1176, C935R;R936C;Q939S)
Outline: as §1

[10] = molecular target: PUM1 PUF domain R1-QTR (Homo sapiens, UniProt Q14671 828-1176, S863Q;R864T;Q867R)
Outline: as §1

With “GGCUAGAACUAGUGGAUCCCCCGGCGCCCGGCGGCUCGAGCCCGGGUAAGUGUUAAUAGUCUGCAUGCCGCCGGGCGCCAUGCCUGCAGGUCGACUCUAGAAAACAUG” the binding signal [1] was 5.74 log2 enrichment (interaction score).

With “GGCUAGAACUAGUGGAUCCCCCGGCGCCCGGCGGCUCGAGCCCGGGUAAGUUUAAAUAGUCUGCAUGCCGCCGGGCGCCAUGCCUGCAGGUCGACUCUAGAAAACAUG” the binding signal [2] was 2.5 log2 enrichment (interaction score).

“GGCUAGAACUAGUGGAUCCCCCGGCGCCCGGCGGCUCGAGCCCGGGUAAGUGUACAUAGUCUGCAUGCCGCCGGGCGCCAUGCCUGCAGGUCGACUCUAGAAAACAUG” was tested, and the binding signal [3] was 2.7 log2 enrichment (interaction score).

“GGCUAGAACUAGUGGAUCCCCCGGCGCCCGGCGGCUCGAGCCCGGGUAAGUGUAAAUAGUCUGCAUGCCGCCGGGCGCCAUGCCUGCAGGUCGACUCUAGAAAACAUG” was tested, and the binding signal [4] was 4.63 log2 enrichment (interaction score), the binding signal [3] was 1.85 log2 enrichment (interaction score) and the binding signal [5] was 4.66 log2 enrichment (interaction score). For the same sequence, the binding signal [6] was 2.35 log2 enrichment (interaction score), the binding signal [7] was 3.5 log2 enrichment (interaction score) and the binding signal [1] was 2.72 log2 enrichment (interaction score).

In the case of “GGCUAGAACUAGUGGAUCCCCCGGCGCCCGGCGGCUCGAGCCCGGGUAAGUGUAUAUAGUCUGCAUGCCGCCGGGCGCCAUGCCUGCAGGUCGACUCUAGAAAACAUG”, the binding signal [3] was 3.48 log2 enrichment (interaction score).

With “GGCUAGAACUAGUGGAUCCCCCGGCGCCCGGCGGCUCGAGCCCGGGUAAGUGUGAAUAGUCUGCAUGCCGCCGGGCGCCAUGCCUGCAGGUCGACUCUAGAAAACAUG” the binding signal [8] was 4.79 log2 enrichment (interaction score).

With “GGCUAGAACUAGUGGAUCCCCCGGCGCCCGGCGGCUCGAGCCCGGGUAAGUGUAAGUAGUCUGCAUGCCGCCGGGCGCCAUGCCUGCAGGUCGACUCUAGAAAACAUG” the binding signal [9] was 4.81 log2 enrichment (interaction score).

“GGCUAGAACUAGUGGAUCCCCCGGCGCCCGGCGGCUCGAGCCCGGGUAAGUGUCAAUAGUCUGCAUGCCGCCGGGCGCCAUGCCUGCAGGUCGACUCUAGAAAACAUG” was tested, and the binding signal [6] was 3.71 log2 enrichment (interaction score) and the binding signal [1] was 5.76 log2 enrichment (interaction score).

With “GGCUAGAACUAGUGGAUCCCCCGGCGCCCGGCGGCUCGAGCCCGGGUAAGUGUAAAUCGUCUGCAUGCCGCCGGGCGCCAUGCCUGCAGGUCGACUCUAGAAAACAUG” the binding signal [10] was 2.41 log2 enrichment (interaction score).
